Screening results deposited in PubChem BioAssay by National Center for Advancing Translational Sciences (NCATS).
KB-V1 cytotox: KB-V1 MDR subline cytotoxicity | hit rate 3.4% among 400,000 | Potency, µM (doses to about 46.1 µM), hits mostly cytotoxic | KB-V1 MDR cells viability, CellTiter-Glo, 72 h; further: nearly all actives have a fitted effect of over 60% in size
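Potencies derive from concentration-effect curves fitted to normalized luminescence (CellTiter-Glo) of KB-V1 cells treated for 72 h at 37 degrees C in phenol-red-free DMEM containing 10% FBS.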
MCF10A rereplic: induces DNA re-replication in MCF 10a normal breast cells; MCF 10A DNA re-replication, Hoechst nuclear intensity, 48 h; Potency, µM (highest dose often 46.1 µM), actives largely listed as activators; hit rate 2.9% among 350,000; further: nearly all actives have a fitted effect of over 50% in size
HT1080 IDH1KD tx: kills HT-1080 cells with IDH1 knockdown; Potency, µM (top dose mostly 46.1 µM), hits mostly cytotoxic; HT-1080 IDH1 knockdown viability, ATP luminescence, 48 h; hit rate 2% among 360,000
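Using the IDH1-knockdown HT-1080 line run in the same batch and compound series as the NT line, viability after 48 h at 37 °C was determined by CellTiter-Glo luminescence and expressed as % activity.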
KB-3-1 tox: KB-3-1 parental cell cytotoxicity | KB-3-1 viability, CellTiter-Glo ATP luminescence, 72 h | Potency, µM (doses to about 46.1 µM), actives largely listed as cytotoxic | hit rate 1.4% among 400,000 | AID 1347075; further: nearly all actives have a fitted effect of over 60% in size
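Cells are dispensed, compounds pinned in, plates held at 37 °C for 72 h, then CellTiter-Glo is added and luminescence read after 10 minutes. Cell line: parental KB-3-1 in phenol-red-free DMEM, 10% FBS.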
SW480 rerep: inducers of DNA re-replication in SW480 colon cancer cells. hit rate 1.8% among 340,000. SW480 DNA re-replication, Hoechst DNA content imaging, 48 h. Potency, µM (titrated, usually from 46.1 µM), most hits filed as activators; further: nearly all actives have a fitted effect of over 55% in size
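Image-based read-out: total Hoechst fluorescence of nuclei (405 nm excitation, 500-530 nm emission), with hits raising the fraction of high-intensity nuclei. SW480 colon cells incubated 48 hr with compounds at 37 C.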
HT1080NT lethal: kills 2HG-producing HT-1080-NT fibrosarcoma cells; HT-1080-NT fibrosarcoma viability, CellTiter-Glo ATP luminescence, 48 h; Potency, µM (top dose mostly 46.1 µM), usual class: cytotoxic; hit rate 1.6% among 360,000;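 further: NT is the 2HG producing partner of a matched IDH1 knockdown line; nearly all actives have a fitted effect of over 55% in size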
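750 cells/well, RPMI + 5% FBS; 2 h settle, compound pin-transfer, 48 h at 37 degrees C. CellTiter-Glo 10 min RT, luminescence. Normalized to DMSO and media-only wells.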
Large screens that a line does not name were inactive. Compounds with a hit are over-represented: about 7.9% of the library has one in this group of screens. The call rests on the fitted dose curve; in most records, active means well fitted curve in the direction sought with a large enough effect; inconclusive means small, poorly fitted or top-dose-only effect, or another doubt; inactive means no such curve, though single readings can be large; an effect the other way counts as inactive or inconclusive.

OCCN(Cc1cccnc1)Cc1ccccn1	KB-V1 cytotox 10µM
Cc1ccc(C2=NN(C(=O)c3cccs3)C(c3ccccc3O)C2)cc1 (stereo not given)	MCF10A rereplic 21µM, SW480 rerep inconclusive
Cc1nn(CC(=O)Nc2cc(S(=O)(=O)N(C)C)ccc2Cl)c(C)c1[N+](=O)[O-]	KB-V1 cytotox 21µM
C=C1[C@@H](O)[C@H](Cc2ccccc2)N(Cc2ccccc2Br)S1(=O)=O	KB-V1 cytotox inconclusive, MCF10A rereplic 21µM, HT1080 IDH1KD tx 23µM, KB-3-1 tox inconclusive, HT1080NT lethal inconclusive
CCOc1ccc(NCc2nnc(SCc3ccc(Cl)cc3)n2-c2ccccc2)cc1	KB-V1 cytotox 4.6µM, MCF10A rereplic inconclusive, KB-3-1 tox inconclusive
Cc1cccc(NS(=O)(=O)c2cccc(C(=O)NCC(c3ccc(F)cc3)N3CCOCC3)c2)c1 (stereo not given)	KB-V1 cytotox 21µM, KB-3-1 tox inconclusive
COc1ccc(N(CC(=O)N2CCN(c3ccccc3F)CC2)S(=O)(=O)c2c(C)noc2C)cc1	none
COc1cc(/C=N/Nc2nc(Nc3ccccc3)nc(-n3nc(C)cc3C)n2)cc(OC)c1OC	KB-V1 cytotox 7.3µM, MCF10A rereplic 15µM, HT1080 IDH1KD tx 15µM, KB-3-1 tox inconclusive, SW480 rerep inconclusive, HT1080NT lethal inconclusive
COc1cc(C(=O)N/N=C(\C)Cc2ccccc2)cc(OC)c1OC	MCF10A rereplic 2.1µM, HT1080 IDH1KD tx 1µM, SW480 rerep 2.6µM, HT1080NT lethal 1.2µM
Oc1ccccc1-n1c(-c2ccccc2)ccc1-c1ccccc1	MCF10A rereplic 21µM, HT1080 IDH1KD tx inconclusive, HT1080NT lethal inconclusive
O=C(NNC(=O)c1ccncc1)Nc1ccc(Cl)cc1	none
O=C(O)CCCCNCc1ccccc1	none
COc1ccc(C(C)=O)c(Oc2cc(NN3CCCCC3)c([N+](=O)[O-])cc2[N+](=O)[O-])c1	MCF10A rereplic inconclusive, SW480 rerep inconclusive
COCc1ccc(C(=O)Nc2cccc(S(=O)(=O)N(C)c3ccccc3)c2)cc1	KB-V1 cytotox inconclusive, HT1080NT lethal 6.5µM
Oc1ccc(C=NNC(=S)Nc2ccccc2)nc1	HT1080 IDH1KD tx 4.6µM, KB-3-1 tox 16µM, HT1080NT lethal inconclusive (no result: MCF10A rereplic, SW480 rerep)
Cc1cc(NC(=O)c2ccc(Br)c(S(=O)(=O)N3CCCC3)c2)no1	KB-V1 cytotox inconclusive
Cc1ccc(C(=O)NCC(c2cccs2)S(=O)(=O)c2ccccc2)cc1C (stereo not given)	none (no result: MCF10A rereplic, HT1080 IDH1KD tx, SW480 rerep, HT1080NT lethal)
O=C(Nc1nc2c(F)cc(F)cc2s1)c1ccc([N+](=O)[O-])o1	MCF10A rereplic 12µM, KB-3-1 tox 10µM, SW480 rerep 9.2µM
Cc1cccc(C(=O)N2CCN=C2SCc2ccc([N+](=O)[O-])cc2)c1	KB-V1 cytotox inconclusive
O=c1cc(Cl)[nH]n(-c2ccccc2)c1=O	KB-V1 cytotox inconclusive
COC(=O)c1cn(C(=O)c2ccc(C)cc2C)c2ccccc12	MCF10A rereplic 4.6µM, HT1080 IDH1KD tx 6.5µM, KB-3-1 tox inconclusive, SW480 rerep 8.2µM, HT1080NT lethal inconclusive
CC(=O)Nc1cccc(-c2ccnc3c2CC(C(=O)Nc2ccc4c(c2)OCO4)O3)c1 (stereo not given)	HT1080 IDH1KD tx 2.31µM, KB-3-1 tox 5.17µM, HT1080NT lethal inconclusive (no result: MCF10A rereplic, SW480 rerep)
COc1ccccc1N1CCN(C(=O)c2oc3ccc(F)cc3c2C)CC1	KB-V1 cytotox inconclusive, MCF10A rereplic inconclusive, KB-3-1 tox inconclusive, SW480 rerep inconclusive
CCCN(CCC)S(=O)(=O)c1ccc(C(=O)N2CCC(=O)c3ccccc32)cc1	MCF10A rereplic inconclusive
COc1cccc(S(=O)(=O)Nc2ccc3c(c2)[C@@H]2C[C@@H](CC(=O)NCc4ccc(Cl)cc4)O[C@@H](CO)[C@@H]2O3)c1	HT1080 IDH1KD tx 6.5µM, KB-3-1 tox inconclusive, HT1080NT lethal 8.2µM (no result: MCF10A rereplic, SW480 rerep)
CC(C)c1ccc(OCc2ccc(C(=O)N3CCN(c4ccccn4)CC3)cc2)cc1	KB-V1 cytotox inconclusive, MCF10A rereplic 23µM, HT1080 IDH1KD tx inconclusive, KB-3-1 tox inconclusive, HT1080NT lethal inconclusive
O=C(COC(=O)C1CCN(S(=O)(=O)c2cccs2)CC1)Nc1ccccc1Br	none
Cc1cn(CC(=O)N[C@H](CO)Cc2c[nH]c3ccccc23)c(=O)[nH]c1=O	MCF10A rereplic inconclusive
CC(C)(C)C(=O)Cn1ncc(N2CCCC2)c(Br)c1=O	none
